This is part of a sample that, as a whole, favours compounds with a hit. Of some 83,000 tested, about 20% had one in any assay.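 Cells were grown in 96-well plates and exposed to the test compound at a single concentration for 48 hours; results are reported as percent growth, with values below 10 considered active.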 Activity calls are given as the source filed them.

The first test concerns UACC-257 melanoma. In words: NCI-60 one-dose screen, 48 h (100 = growth as untreated, 0 = no growth, -100 = all killed). As to conditions: 10 µM unless noted.
As to `CC(C)C(=O)Nc1n[nH]c2cc(-c3cccc(NS(=O)(=O)C4CC4)c3)ccc12`, the growth was 66.8% (inactive).
Still for that read-out and setting: next, `COc1ccc(-c2nc3ccc4[nH]ncc4c3c3c2CCCC3)cc1B(O)O`: 88.5% (inactive); `COc1cc(OC)cc(C2CC(=O)Nc3c2c(C)nn3-c2nc3ccccc3[nH]2)c1` (configuration not stated): 23.9% (inactive).
For `CCOC(=O)c1c2ncccc2n2c(=O)n(-c3ccccc3C)nnc12`, the growth was 91.7% (inactive).
On the same count and under the same terms, next, `CCN(CCNc1ccc(C)c2sc3ccccc3c(=O)c12)CC(C)(C)O`: 95.9% (inactive); `CCCCNC(=O)Oc1ccc2c(=O)c3sc4c(=O)c5ccccc5c(=O)c4c3c(=O)c2c1`: -95.7% (active).
For `O=C(NCCCNc1cc(-c2cn(-c3ccccc3)nc2-c2cccc(O)c2)ccn1)c1ccc(F)cc1`, the growth was -51.7% (active).
The same measure, in the same setting: for `CC(C)=C[C@@H]1c2c(c3ccccc3n(C)c2=O)O[C@H]2c3c(c4ccccc4n(C)c3=O)OC(C)(C)[C@@H]12` the value was 82.2% (inactive); for `CCN1CCN(c2nc(C)cc(NCc3cc(Nc4ccnc5cc(Cl)ccc45)ccc3F)n2)CC1`, -57.7% (active); for `COc1ccc2c(c1)O/C(=C\c1cccc(OCC(=O)Nc3nc4ccccc4s3)c1)C2=O`, 106% (inactive).
The same measure, in the same setting: next, `Cc1nn(-c2ccccc2)c(Oc2ccc(Cl)cc2)c1/C=N\N=c1/sc2ccccc2n1C`: 91.9% (inactive); `COc1cc(C2NC(=O)c3ccccc3N2)ccc1OCCCCCOc1c(OC)cc(C2=NOC(c3cc(OC)c(OC)c(OC)c3)C2)cc1OC` (configuration not stated): 44% (inactive).
On the same count and under the same terms, next, `COc1cc(C2CC(=O)Nc3c2c(C)nn3-c2nc3ccccc3[nH]2)c(OC)c(OC)c1OC` (configuration not stated): 60.6% (inactive); `CC1(C)OC2C(CO[Si](C)(C)C(C)(C)C)OC(n3c(I)c(C#C[Si](C)(C)C)c(=O)[nH]c3=O)C2O1` (configuration not stated): 91.3% (inactive); `CC(=O)N1C(=S)NC(=O)C1Cn1c(-c2ccccc2)nc2ccccc21` (configuration not stated): 107% (inactive).
For the compound `COCN1CCC2N(COC)CCC3N(COC)CCC1N23` (configuration not stated), the growth is 98.8% (inactive).
For the compound `C=CC(=O)Nc1cccc(Oc2nccc(Nc3nnc(C4CC4)s3)n2)c1`, the growth is 105% (inactive).
`COc1ccc(N=Nc2ccc(O)c(=O)cc2)cc1`: the growth is 7.51% (active).
The same measure, in the same setting: for `C=C1C(=O)O[C@H]2[C@H]1CC/C(COC(=O)C(=O)c1cn(C)c3ccc(OC)cc13)=C\CC[C@@]1(C)O[C@@H]21` the value was -72.1% (active); for `COc1cccc(-c2nn(-c3ccccc3)cc2-c2ccnc(NCCNC(=O)Nc3ccccc3)c2)c1`, 42.9% (inactive).
On the same count and under the same terms, next, `COC(=O)[C@]12CC[C@@H](C)[C@H](C)[C@@H]1C1=CC[C@@H]3[C@@]4(C)C(C=O)=C[C@@](C)(COC(C)=O)[C@@H]4[C@H](O)C[C@@]3(C)[C@]1(C)CC2`: -58.6% (active); `O=C(Nc1cccc(Cl)c1)c1cc(N=Nc2ccc([N+](=O)[O-])cc2Cl)ccc1O`: -1.95% (active); `COc1ccc(C2c3ccc4ccccc4c3Oc3nc(C)[nH]c(=O)c32)cc1` (configuration not stated): 111% (inactive).
Consider `COC(=O)c1ccc(C2Nc3ccc(S(=O)(=O)Nc4ccc(C)c(C)c4)cc3C3OCCC23)cc1` (configuration not stated), for which the growth is 79.6% (inactive).

The test system of the next test is M14 melanoma. The test is described as above. Conditions: 10 µM unless noted.
For `COc1ccc(C2=Nc3c(N)ncnc3NC(c3ccc4c(c3)OCO4)C2)cc1` (configuration not stated), the growth is 73.8% (inactive).
Same read-out and setting: next, `COc1ccc2occ(C3=C(c4c[nH]c5ccccc45)C(=O)N(O)C3=O)c2c1`: 94.2% (inactive).
On the same count and under the same terms, for `NCCCNc1nc2ccccc2c2c(=O)c3cccc(Cl)c3sc12` the value was -46.4% (active).
On to `O=c1c2cc(F)ccc2sc2c(NCCN3CCCCC3)nc3ccccc3c12`, for which the growth was -61.7% (active).
On the same count and under the same terms, next, `Cc1ccc2c(c1)Sc1c(ccc3ccccc13)N2`: 65.4% (inactive).
The same measure, in the same setting: for `CCCCCCCCCCCCCCCCCCOc1ccc(CC(=O)OCC[N+]2(C)CCCC2)cc1` the value was 97.9% (inactive); for `CC(=O)OC[C@H]1OC(Sc2sc(C(=O)c3ccc(Br)cc3)c(N)c2-c2nc3ccccc3s2)[C@H](OC(C)=O)[C@@H](OC(C)=O)[C@@H]1OC(C)=O` (some centres not stated), 61.6% (inactive).
The same measure, in the same setting: next, `O=C(O)c1ccc2c(c1)CCC2`: 101% (inactive); `COc1ccc(-c2[nH]c(=S)n(C(CC3(C)NCC(=O)N3n3c(-c4ccccc4)cc(C)nc3=S)c3ccc(OC)cc3)c(=O)c2Br)cc1` (configuration not stated): 70.9% (inactive); `C[C@H](NC(=O)[C@@H]1CSSC[C@@H](NC(=O)c2nc3ccccc3cc2O)C(=O)NCC(=O)N1C)c1ccccc1`: 0.586% (active).
Regarding `CCc1ccccc1-n1c(-c2ccc(Cl)cc2)cc(-c2ccc(Cl)cc2)c(C#N)c1=O`, the growth was 85.3% (inactive).
On the same count and under the same terms, next, `COCCc1ccc(OCC(O)CNC(C)C)cc1` (configuration not stated): 92.4% (inactive); `COc1ccc(/C=C/c2c(C(=O)/C=C/c3cccs3)c(C)nc3ccccc23)cc1`: 89.3% (inactive).
For the compound `COc1ccc(-c2nc3c(N)c(CO)c(C)nc3o2)cc1`, the growth is 106% (inactive).
`CC(C)C(=O)Nc1n[nH]c2cc(-c3cccc(NS(=O)(=O)C4CC4)c3)ccc12`: the growth was 55.7% (inactive).
The same measure, in the same setting: for `COc1ccc(-c2nc3ccc4[nH]ncc4c3c3c2CCCC3)cc1B(O)O` the value was 46.5% (inactive).
Same read-out and setting: next, `COc1cc(OC)cc(C2CC(=O)Nc3c2c(C)nn3-c2nc3ccccc3[nH]2)c1` (configuration not stated): 11.8% (inactive).
Still for that read-out and setting: for `CCOC(=O)c1c2ncccc2n2c(=O)n(-c3ccccc3C)nnc12` the value was 99% (inactive).
For `CCN(CCNc1ccc(C)c2sc3ccccc3c(=O)c12)CC(C)(C)O`, the growth is 73.2% (inactive).
On the same count and under the same terms, next, `CCCCNC(=O)Oc1ccc2c(=O)c3sc4c(=O)c5ccccc5c(=O)c4c3c(=O)c2c1`: -77.6% (active).
Still for that read-out and setting: next, `O=C(NCCCNc1cc(-c2cn(-c3ccccc3)nc2-c2cccc(O)c2)ccn1)c1ccc(F)cc1`: -41.8% (active).
The same measure, in the same setting: next, `CC(C)=C[C@@H]1c2c(c3ccccc3n(C)c2=O)O[C@H]2c3c(c4ccccc4n(C)c3=O)OC(C)(C)[C@@H]12`: 98.9% (inactive); `CCN1CCN(c2nc(C)cc(NCc3cc(Nc4ccnc5cc(Cl)ccc45)ccc3F)n2)CC1`: -83.7% (active).
As for `COc1ccc2c(c1)O/C(=C\c1cccc(OCC(=O)Nc3nc4ccccc4s3)c1)C2=O`, the growth was 42.9% (inactive).
On the same count and under the same terms, for `Cc1nn(-c2ccccc2)c(Oc2ccc(Cl)cc2)c1/C=N\N=c1/sc2ccccc2n1C` the value was 87.4% (inactive).
On the same count and under the same terms, next, `COc1cc(C2NC(=O)c3ccccc3N2)ccc1OCCCCCOc1c(OC)cc(C2=NOC(c3cc(OC)c(OC)c(OC)c3)C2)cc1OC` (configuration not stated): 84.3% (inactive); `COc1cc(C2CC(=O)Nc3c2c(C)nn3-c2nc3ccccc3[nH]2)c(OC)c(OC)c1OC` (configuration not stated): 17% (inactive).
On the same count and under the same terms, for `CC1(C)OC2C(CO[Si](C)(C)C(C)(C)C)OC(n3c(I)c(C#C[Si](C)(C)C)c(=O)[nH]c3=O)C2O1` (configuration not stated) the value was 106% (inactive).
Regarding `CC(=O)N1C(=S)NC(=O)C1Cn1c(-c2ccccc2)nc2ccccc21` (configuration not stated), the growth was 103% (inactive).
Still for that read-out and setting: next, `COCN1CCC2N(COC)CCC3N(COC)CCC1N23` (configuration not stated): 98% (inactive); `C=CC(=O)Nc1cccc(Oc2nccc(Nc3nnc(C4CC4)s3)n2)c1`: 113% (inactive); `COc1ccc(N=Nc2ccc(O)c(=O)cc2)cc1`: 13% (inactive).
Still for that read-out and setting: next, `C=C1C(=O)O[C@H]2[C@H]1CC/C(COC(=O)C(=O)c1cn(C)c3ccc(OC)cc13)=C\CC[C@@]1(C)O[C@@H]21`: -77.3% (active); `COc1cccc(-c2nn(-c3ccccc3)cc2-c2ccnc(NCCNC(=O)Nc3ccccc3)c2)c1`: 35.7% (inactive).
On the same count and under the same terms, next, `COC(=O)[C@]12CC[C@@H](C)[C@H](C)[C@@H]1C1=CC[C@@H]3[C@@]4(C)C(C=O)=C[C@@](C)(COC(C)=O)[C@@H]4[C@H](O)C[C@@]3(C)[C@]1(C)CC2`: -43.3% (active).
As to `O=C(Nc1cccc(Cl)c1)c1cc(N=Nc2ccc([N+](=O)[O-])cc2Cl)ccc1O`, the growth was 103% (inactive).
Still for that read-out and setting: for `COc1ccc(C2c3ccc4ccccc4c3Oc3nc(C)[nH]c(=O)c32)cc1` (configuration not stated) the value was 95.7% (inactive); for `COC(=O)c1ccc(C2Nc3ccc(S(=O)(=O)Nc4ccc(C)c(C)c4)cc3C3OCCC23)cc1` (configuration not stated), 94.1% (inactive).

Values taken from PubChem BioAssay (NCI).
